RORgamma inh = blocks mouse ROR gamma transcriptional activity; P51450; Drosophila S2 Gal4-RORgamma UAS-luciferase reporter, 20 h; Potency, µM (series often up to 53.6 µM), inactives show top-dose activity change, negative = inhibition, actives largely listed as inhibitors; 310,000 tested, 5.4% active; also: potency is read from the fitted curve at half-maximal effect; % is scaled to controls: 0 for no effect and ±100 for the full control effect; nearly all actives have a fitted effect of over 60% in size
Target sequence (P51450 whole entry, looked up, the tested form may be a part): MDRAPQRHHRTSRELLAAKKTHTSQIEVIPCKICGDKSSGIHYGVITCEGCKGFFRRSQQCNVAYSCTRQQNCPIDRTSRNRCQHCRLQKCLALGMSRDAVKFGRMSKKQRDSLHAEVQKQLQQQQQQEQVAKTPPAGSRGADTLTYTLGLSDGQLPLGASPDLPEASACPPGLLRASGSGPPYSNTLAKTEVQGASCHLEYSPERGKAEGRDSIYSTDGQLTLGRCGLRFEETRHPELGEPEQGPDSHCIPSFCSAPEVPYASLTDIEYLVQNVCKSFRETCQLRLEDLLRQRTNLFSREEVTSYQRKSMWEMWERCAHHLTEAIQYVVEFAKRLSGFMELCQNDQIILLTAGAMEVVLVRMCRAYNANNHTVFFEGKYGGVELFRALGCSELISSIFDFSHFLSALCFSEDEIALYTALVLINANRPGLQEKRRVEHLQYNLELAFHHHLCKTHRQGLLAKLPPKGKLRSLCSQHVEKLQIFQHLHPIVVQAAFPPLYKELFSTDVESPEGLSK
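Luciferase reporter read in Schneider cells carrying Gal4-RORγ (mouse) and UAS-Photinus luciferase; cells given compound 1 h before 700 uM copper sulfate induction, then incubated 20 h at ambient temperature.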
CtBP-E1A blk = CtBP/E1A binding inhibition; AlphaScreen GST-E1A/His-CtBP binding, 1536-well; hits give low values; activity change, % (no concentration beside the values); 340,000 tested, 0.49% active; AID 651724; in the data active = activity change below about -65%; inconclusive = mostly about -30% to -63%; also: % is scaled to controls: 0 for no effect and ±100 for the full control effect
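GST-E1A and His-tagged CtBP (125 nM each as 5X stock) were preincubated with pin-transferred compound for 2 h at 37 °C in the dark, then glutathione donor and nickel acceptor beads were added for 1 h before AlphaScreen reading.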
Six1-Eya2 blk = blocks human Six1 binding to Eya2; Q15475+O00167; AlphaScreen GST-Six1/His-Eya2 binding, biochemical; hits give low values; activity change, % (no concentration beside the values); 360,000 tested, 0.56% active; in the data active = activity change below about -65%; inconclusive = mostly about -30% to -63%; also: % is scaled to controls: 0 for no effect and ±100 for the full control effect
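Compounds are tested against tagged Six1 and Eya2 proteins bridged by glutathione donor and nickel acceptor beads; after a one-hour incubation at 37 °C without light, AlphaScreen emission is recorded.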
Gal4-VP16 FLuc = inhibits Gal4-VP16 luciferase reporter, ROR gamma counter-screen; Drosophila S2 Gal4-VP16 UAS-luciferase, luminescence, 20 h; Potency, µM (titrated, usually from 53.6 µM), without a hit: at the highest dose activity, negative = inhibition, actives largely listed as inhibitors; 310,000 tested, 3.5% active;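 also: Gal4-VP16 expression switched on by copper sulfate through the metallothionein promoter; potency is read from the fitted curve at half-maximal effect; % is scaled to controls: 0 for no effect and ±100 for the full control effect; nearly all actives have a fitted effect of over 50% in size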
p53 reactivator = mutant p53 re-activation in reporter cells; H1299 p53-A138V BP100-luciferase reporter, luminescence, 24 h; Potency, µM (titrated, usually from 92.2 µM), for inactives: top-dose activity change, positive = activation, most hits filed as activators; 320,000 tested, 0.063% active; AID 504706; also: potency is read from the fitted curve at half-maximal effect; % of control where 0% means no effect; nearly all actives have a fitted effect of over 45% in size
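H1299 (p53-null), stable ts p53-A138V + BP100-Luc; 1000 cells/well, Opti-MEM/10% FBS; cpd 4 pt, 1:5; 24 h, 37 deg C, 5% CO2; detection reagent 10 min RT; luminescence.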
Starred values were filed as active, the others as inactive; u = inconclusive; x = no result given; ! = not active in a repeat; [ ] = dose if it differs, or a comment. An excerpt weighted towards active compounds, which were near 5.4% of everything screened. Unless noted, calls follow the shape of the dose curve; as a rule, active = well fitted curve in the direction sought with a large enough effect; inconclusive = small, poorly fitted or top-dose-only effect, or another doubt; inactive = no such curve, though single readings can be large; an effect the other way counts as inactive or inconclusive.

SMILES	RORgamma inh	CtBP-E1A blk	Six1-Eya2 blk	Gal4-VP16 FLuc	p53 reactivator
[Hg+][c]1ccccc1	u	x	x	2.8µM*	x
COc1ccc(N2C(=O)/C(=C/c3ccc(C)o3)C(=O)NC2=S)cc1	-14%	-13	-20	-4%	5%
O=C(Nc1cccc(F)c1)N1CCCC2(CCN(C(=O)Oc3ccccc3)CC2)C1	21%	x	x	6%	x
Cc1ccc(/C=C2\C(=O)NC(=S)N(c3cccc(F)c3)C2=O)o1	11µM*	x	-1	-19%	-27%
Cc1ccc(N2C(=O)NC(=O)/C(=C\C=C\c3ccco3)C2=O)cc1	u	8	-5	5.6µM*	-11%
COc1ccc(OC)c(N2C(=O)/C(=C/c3ccco3)C(=O)NC2=S)c1	-18%	-10	-71*	-13%	-7%
CN(Cc1ccc(OC(F)F)cc1)Cc1nc2c(Br)cc(Br)cc2c(=O)[nH]1	3.2µM*	1	0	13µM*	-2%
Cc1nc2c(=O)n(C)c(=O)nc-2n(C)n1	u	-3	-20	3.5µM*	-44%
Cn1nc(OC(=O)Nc2ccc(Cl)cc2)cc1C(F)(F)F	u	x	x	16%	15%
O=c1c2ccccc2nc(-c2ccccc2)n1-c1ccccc1	-6%	x	5	4%	-2%
Cc1ccc(-c2cn3c(=S)[nH]nc3s2)cc1	2.8µM*	4	-5	u	-2%
CC(Cl)(Cl)Cl	0%	x	x	1%	x
ClCCCCl	-2%	x	x	5%	x
Cc1ccc(OCCn2cccc2/C=C2/C(=O)NC(=O)N(Cc3ccco3)C2=O)cc1	44%	8	u	u	21%
CCC#N	20%	x	x	0%	x
OC(c1cccc(Cl)c1)(c1cccc(Cl)c1)C1CN2CCC1CC2 (stereo unspecified)	6.3µM*	6	4	11µM*	-10%
O=C(N/N=C/c1c(O)n(Cc2ccc(F)cc2)c(=O)[nH]c1=O)c1ccccc1	13µM*	-81*	-74*	12%	8%
C/C(=N\NC(=O)c1ccncc1)c1c(O)n(Cc2ccccc2)c(=O)[nH]c1=O	14%	-19	-5	u	0%
Cc1cc(C)nc(N/N=C/C2=C(O)CC(c3ccccc3)CC2=O)n1 (stereo unspecified)	u	x	x	-19%	11%
CCCCc1ccc(C(=O)O)nc1	7.1µM*	-68*	-87*	8.9µM*	-2%
CCCCN1CC(O)=C(c2nc3ccccc3s2)C1=N	35%	-15	-8	17%	u
NC1CCC(CC2CCC(N)CC2)CC1 (stereo unspecified)	-4%	x	x	0%	x
COc1ccc(CCNc2oc(-c3ccc(OC)c(OC)c3)nc2P(=O)(OC)OC)cc1OC	19%	-4	-9	u	0%
CNC(=O)Oc1cccc(-c2cn3cc(Cl)ccc3n2)c1	-40%	-19	-13	5µM*	x
O=P(O)(O)c1ccccc1OCCOCCOCCOCCOc1ccccc1P(=O)(O)O	20%	-5	2	4%	u
SMILES	RORgamma inh	CtBP-E1A blk	Six1-Eya2 blk	Gal4-VP16 FLuc	p53 reactivator
c1ccc(-c2ccccc2)cc1	4%	x	x	0%	x
C[n+]1c2ccccc2nc2ccc(NCCO)cc21	-34%	-70*	-73*	-15%	-17%
CN1C[C@H](CNC(=O)OCc2ccccc2)C[C@@H]2c3cccc4c3c(cn4C)C[C@H]21	22µM*!	u	-8	-1%	-1%
CC(C)=CCCN1CCC(NC(=O)C(O)(c2ccccc2)C2CCCC2)CC1 (stereo unspecified)	10%	x	x	-7%	x
O=Nc1ccc(Nc2ccccc2)cc1	-89%	x	x	u	x
Nc1ccc(CC(N)c2csc(Nc3ncccn3)n2)cc1 (stereo unspecified)	x	-75*	-67*	x	x
NCCc1c[nH]c2ccc(O)cc12	3%	x	x	11%	x
Cn1c(O)c(/C=N/NC(=O)c2ccncc2)c(=O)n(C)c1=S	0%	x	-10	-11%	2%
CC(c1nc2ccccc2c(=O)[nH]1)N(C)CCOc1ccc(Cl)cc1 (stereo unspecified)	7.1µM*	x	4	u	-4%
CCC12CCCN3CCC4(c5ccc(OC)c(O)c5N(C(C)=O)C4CC1)C32 (stereo unspecified)	33%	x	x	u	x
O=C1C(=O)c2ccccc2-c2ccccc21	2µM*	u	-2	3.2µM*	-12%
CC[C@]1(O)CC(O[C@@H]2CC(N(C)C)C(O)C(C)O2)c2c(cc3c(c2O)C(=O)c2c(O)ccc(O)c2C3=O)C1C(=O)OC (stereo partly specified)	1.1µM*	x	x	2.2µM*	x
[O-][Cl+]O	-11%	x	x	-13%	x
COc1cc(/C=C/[N+](=O)[O-])ccc1OC(=O)c1cccnc1	6.3µM*	x	-4	3.5µM*	x
CCCN1CCCC2Cc3nc(N)ncc3CC21 (stereo unspecified)	-11%	x	x	-3%	x
CCOc1ccc(C2CC(c3c(O)n(C)c(=O)n(C)c3=O)=NN2)cc1 (stereo unspecified)	u	-2	-1	u	4%
O=C(CCCc1nc(-c2ccc(Cl)cc2)no1)NCC1CCCO1 (stereo unspecified)	4%	0	-21	13µM*	-2%
C=CC(=O)OCC(CO)(COC(=O)C=C)COC(=O)C=C	4.5µM*	x	x	5.6µM*	x
CN(C)c1ccc(C(=O)c2ccc(N(C)C)cc2)cc1	16%	-18	-15	-10%	u
Nn1cnnc1	-6%	x	x	5%	x
CC1OC(O[C@H]2C[C@@H](O)[C@]3(CO)[C@@H]4C(CC[C@]3(O)C2)[C@@]2(O)CC[C@H](C3=CC(=O)OC3)[C@@]2(C)C[C@H]4O)C(O)C(O)C1O (stereo partly specified)	18%[10 µM]	x	x	1%	x
CN1C(=O)/C(=C/c2ccc(Cl)s2)C(=O)NC1=S	11µM*	-6	-23	13µM*	16%
CCCCCCC(=O)N/N=C/c1c(O)n(CCCC)c(=S)[nH]c1=O	u	u	u	-24%	2%
C=C(C)C(=O)OCC1CO1 (stereo unspecified)	14%	x	x	-11%	x
COc1ccc(/C=C/C(=O)NC(=S)N2C[C@H]3C[C@H](C2)c2cccc(=O)n2C3)cc1	-21%	6	10	8%	x
CNC(=O)Oc1ccc(-c2cn3cc(C)ccc3n2)cc1	2µM*	-14	-5	4µM*	28%
CCCCCCCCn1sccc1=O	0.45µM*	1	23	0.63µM*	-28%

Compound activity (PubChem BioAssay)
